Data on 40 compounds can be found in PubChem BioAssay (EPA / NIEHS).

Each structure is given as a SMILES string. Activity calls are given as the source filed them. The calls were made as follows: active = hit-call score of the fitted dose curve at least 0.9, where 1 is the maximum; inactive = score below 0.9.

Chain of Bile acid receptor (Homo sapiens) (Q96RI1 whole entry, looked up): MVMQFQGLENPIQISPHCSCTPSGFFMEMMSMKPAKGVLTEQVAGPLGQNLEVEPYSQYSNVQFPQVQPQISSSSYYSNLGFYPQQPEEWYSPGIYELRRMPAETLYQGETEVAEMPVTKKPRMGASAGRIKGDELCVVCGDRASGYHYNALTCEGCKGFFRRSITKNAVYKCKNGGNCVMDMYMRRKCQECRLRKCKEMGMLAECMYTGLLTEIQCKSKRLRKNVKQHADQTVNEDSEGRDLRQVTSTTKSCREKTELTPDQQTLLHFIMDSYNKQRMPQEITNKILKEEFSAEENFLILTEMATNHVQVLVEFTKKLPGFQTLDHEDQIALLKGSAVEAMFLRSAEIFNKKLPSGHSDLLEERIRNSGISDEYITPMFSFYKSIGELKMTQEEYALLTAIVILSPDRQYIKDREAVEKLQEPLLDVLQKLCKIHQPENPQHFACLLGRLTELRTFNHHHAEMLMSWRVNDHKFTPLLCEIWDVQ

For this experiment, the target named is Bile acid receptor (Homo sapiens) (UniProt Q96RI1). Description: ATG_IR1_CIS: Attagene CIS-FACTORIAL HepG2 Assay for human Nuclear Receptor Subfamily 1 Group H Member 4 (NR1H4), IR1 submotif (AID 2282946). As to conditions: IR1 reporter transcription, actives raise or lower the signal. How it is done:
ATG_CIS is a cell-based, multiplexed-readout assay that uses HepG2, a human liver cell line, with measurements taken at 24 hours after chemical dosing in a 24-well plate.ATG_IR1_CIS is one of 52 assay component(s) measured or calculated from the ATG_CIS assay. It is designed to make measurements of mRNA induction, a form of inducible reporter, as detected with fluorescence intensity signals by Reverse transcription polymerase chain reaction (RT-PCR) and Capillary electrophoresis technology.Data from the assay component ATG_IR1_CIS was analyzed into 1 assay endpoint. This assay endpoint, ATG_IR1_CIS, was analyzed with bidirectional fitting relative to DMSO as the negative control and baseline of activity. Using a type of inducible reporter, measures of mRNA for gain or loss-of-signal activity can be used to understand the reporter gene at the transcription factor-level as they relate to the gene NR1H4. Furthermore, this assay endpoint can be referred to as a primary readout, because this assay has produced multiple assay endpoints where this one serves a reporter gene function. To generalize the intended target to other relatable targets, this assay endpoint is annotated to the nuclear receptor intended target family, where the subfamily is non-steroidal.
Human liver HepG2 cells are transiently transfected with multiple reporter transcription units (MRTUs) in 6-well plates using FuGene 6 reagent (Roche; 3 ml FuGene/1 mg DNA). The MRTU constructs are regulated by a cis-regulating element (promoter). […] A major difference between the CIS and TRANS system is that in CIS activities of endogenous TFs are measured, whereas the TRANS assay evaluates changes in activities of exogenous, chimeric NR-Gal4 proteins. […] At the end of 24 hour incubation, total RNA was isolated using TriZol reagent (Invitrogen). The isolated RNA is then reverse-transcribed using oligo(dT) primer and Mo-MLV reverse transcriptase (Invitrogen) with DNAse I (Ambion) treatment for 30 min. The one-tenth of the produced cDNA was amplified by PCR using Taq DNA polymerase (Invitrogen) and two reporter sequence-specific primers. The PCR products were fluorescently labeled by primer extension with 6-arboxyfluorescein (6-FAM) 5'-labeled reporter sequence-specific primer (2 min at 95 C, 20 s at 68 C and 10 min at 72 C) and these products were digested with 5U of HpaI (New England Biolabs) for 2h at 37 C. The fragments were purified using Qiaquick PCR columns (Qiagen), analyzed on an ABI 3130xL genetic analyzer (Applied Biosystems) with peak positions identified by using a set of X-rhodamine (ROX)-labeled MapMarker1000 molecular weight standards (BioVentures). The raw capillary electrophoresis data was processed using Attagraph software (Attagene).
Take `C=C(C)C(=O)OCC1CCCO1` (stereo not given): the call was inactive.
Take `NC(=O)c1ccc(N)cc1`: the call was inactive.
The same measure, in the same setting: under `CC1=CCCC(C)(C)C12CCC(C)O2` (stereo not given) stands “inactive”; under `CC(C)(C)NC(=O)[C@@H]1CN(Cc2cccnc2)CCN1C[C@@H](O)C[C@@H](Cc1ccccc1)C(=O)N[C@H]1c2ccccc2C[C@H]1O`, “inactive”.
As for `COC(=O)[C@]1(C)CCC[C@@]2(C)[C@H]1CC=C1C=C(C(C)C)CC[C@@H]12`, the AC50 (usually the concentration giving half of the maximal activity seen) is 6.77 µM (active).
On to `c1cc(N(CC2CO2)CC2CO2)ccc1Cc1ccc(N(CC2CO2)CC2CO2)cc1` (stereo not given), for which the AC50 is 27.6 µM (active).
For the compound `CCOC(=O)CC(=O)OCC`, the compound was called inactive.
For `Oc1ccc(Oc2ccccc2)cc1`, the outcome was inactive.
Still for that read-out and setting: under `C/C=C(\C)C(=O)OCC/C=C\CC` stands “inactive”; under `Sc1nc2ccccc2s1`, “inactive”; under `CCO[Si](OCC)(OCC)c1ccccc1`, “inactive”.
Turning to `O=[N+]([O-])c1ccc2nc[nH]c2c1`, the call was inactive.
In the case of `CN1CCCC1`, the compound was classed as inactive.
Same read-out and setting: as for `C=CC(C)(CCC=C(C)C)OC(=O)c1ccccc1` (stereo not given), the entry is “inactive”.
As to `COC(=O)CCSCCC(=O)OC`, the result was inactive.
For `CC(=O)OC(C)(C)Cc1ccccc1`, the compound was classed as inactive.
On to `CNC[C@H](O)[C@@H](O)[C@H](O)[C@H](O)CO`, for which the result was inactive.
For `c1ccc(CNc2ncnc3nc[nH]c23)cc1`, the call was inactive.
Regarding `CCCCCC1CCCC(=O)O1` (stereo not given), the call was inactive.
Turning to `O=C(Oc1ccccc1)c1ccccc1`, the compound was classed as inactive.
Take `CCCCCCCCCCCCCCCCCC[N+](C)(C)C`: the AC50 was 45.2 µM (active).
As to `Cc1ccnc(N)c1`, the result was inactive.
In the case of `[O-][n+]1ccc(Cl)cc1`, the outcome was inactive.
As to `NC(=O)c1ccc([N+](=O)[O-])cc1Cl`, the call was inactive.
Regarding `Cc1cc(-n2nc3ccc(Cl)cc3n2)c(O)c(C(C)(C)C)c1`, the call was inactive.
Same read-out and setting: under `O=C(OCc1ccccc1)c1ccccc1` stands “inactive”.
Still for that read-out and setting: as for `Cc1ccccc1S(N)(=O)=O`, the entry is “inactive”.
`CCC(=O)OCc1ccc(OC)cc1`: the outcome was inactive.
Regarding `CCCCOC(=O)COc1ccc(Cl)cc1Cl`, the AC50 is 24.4 µM (active).
For the compound `CCOc1ccc2c(c1)C(C)CC(C)(C)N2` (stereo not given), the outcome was inactive.
As for `CCCC(=O)OC/C=C(\C)CCC=C(C)C`, the compound was called inactive.
Consider `CC/C=C\CCO`, for which the result was inactive.
Consider `CC/C=C/CCO`, for which the result was inactive.
Regarding `Oc1cccc2ccccc12`, the compound was classed as inactive.
For `CCO[Si](CCCN)(OCC)OCC`, the outcome was inactive.
As to `Clc1ccccn1`, the result was inactive.
For `CCCCNC(N)=O`, the outcome was inactive.
`CCCCCCCCCC/C=C/C1CC(=O)OC1=O` (stereo not given): the result was inactive.
For the compound `O=C1NC(=O)[C@@H]2CC=CC[C@H]12`, the compound was classed as inactive.
Still for that read-out and setting: under `O=C(O)Cc1c[nH]c2ccccc12` stands “inactive”.
